Bioassay records deposited in PubChem by National Center for Advancing Translational Sciences (NCATS).
SARS PLP yeast = inhibitors of SARS-CoV papain-like protease in yeast; S. cerevisiae expressing SARS-CoV PLpro, growth rescue; Potency, µM (doses to about 32.9 µM), without a hit: at the top dose activity, positive = growth rescue, usual class: activators; 330,000 compounds, 0.19% hits; AID 485353; calls by dose curve; further: potency means the concentration at half of the fitted maximal effect; 0% is about no effect; nearly all actives have a fitted effect of over 55% in size
HCMV antiviral = blocks human cytomegalovirus replication | 410,000 compounds, 4.5% hits | HFF cells, HCMV-luciferase reporter, 72 h; hits give low values | AID 1259415 | activity change, negative = inhibition, % at 57.5 µM; in the data active means activity change below about -60%; inconclusive means no clear call, values can overlap the other calls; inactive means above about -39%; further: on the % scale 0 is the no-effect control and ±100 the full control effect
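Compounds were evaluated in HFFs infected with an HCMV luciferase reporter virus (MOI 1 PFU/cell). Luciferase in lysates collected 72 h post infection served as the replication measure.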
Pf growth 96h = P. falciparum growth inhibition at 96 hours | 320,000 compounds, 6.9% hits | AID 504834 | P. falciparum luciferase reporter growth, 96 h | Potency, µM (top dose mostly 28.7 µM), without a hit: at the top dose activity change, negative = inhibition, actives largely listed as inhibitors; further: potency means the concentration at half of the fitted maximal effect; on the % scale 0 is the no-effect control and ±100 the full control effect
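P. falciparum expressing integrated firefly luciferase grown in erythrocytes (2% hematocrit, 0.05% parasitemia final) with compounds for 96 hours at 37 C, 5% CO2. Growth inhibition read as loss of luminescence after adding luciferase detection reagent.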
Sm TGR block = S. mansoni TGR enzyme inhibition. Potency, µM (top dose mostly 114 µM), inactives show top-dose activity change, negative = inhibition, actives largely listed as inhibitors. AID 485364. 360,000 compounds, 3% hits. Q962Y6. purified TGR, DTNB reduction, TNB absorbance 405 nm; further: potency means the concentration at half of the fitted maximal effect; on the % scale 0 is the no-effect control and ±100 the full control effect; nearly all actives have a fitted effect of over 60% in size
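TGR 20 nM + NADPH 100 uM (dispensed conc.), cpd preinc 15 min RT; start with NADPH (500 uM addition) then DTNB (15 mM addition). Kinetic TNB absorbance, 405 nm filter. Four-parameter Hill fit across titration.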
Pf growth 48h = inhibits P. falciparum growth in the first generation, 48 h; 310,000 compounds, 5.9% hits; Potency, µM (top dose mostly 28.7 µM), without a hit: top-dose activity change, negative = inhibition, usual class: inhibitors; P. falciparum luciferase growth in erythrocytes, 48 h; AID 504832; further: potency means the concentration at half of the fitted maximal effect; on the % scale 0 is the no-effect control and ±100 the full control effect
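Luciferase-expressing P. falciparum in infected erythrocytes (2% hematocrit, 0.1% parasitemia final) in RPMI 1640/0.5% Albumax were exposed to compound for 48 hours at 37 C, 5% CO2; growth read as luminescence.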
HCV inh = blocks hepatitis C virus; Huh7.5.1 HCVcc-Cre infection, luciferase reporter, 44 h; Potency, µM (titrated, usually from 41.8 µM), inactives show at the top dose activity change, negative = inhibition, actives largely listed as inhibitors; 340,000 compounds, 3.4% hits; further: potency means the concentration at half of the fitted maximal effect; on the % scale 0 is the no-effect control and ±100 the full control effect
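Infectious HCVcc-Cre (~0.5 moi) was added to cells just after compound, with cells seeded 4 h earlier at 1,000 per well. Luciferase activity after 44 h culture reported infection; substrate was incubated 15 min at room temperature before reading.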
Numbers without * were called inactive. This is a sample that favours compounds with a hit; in the whole collection about 15% have one here. Unless noted, the call rests on the fitted dose curve; in most records, active means well fitted curve in the direction sought with a large enough effect; inconclusive means small, poorly fitted or top-dose-only effect, or another doubt; inactive means no such curve, though single readings can be large; an effect the other way counts as inactive or inconclusive.

For Cc1cccc(Cn2cc3c(=O)n(CC(=O)Nc4cccc(C)c4C)nc-3c3cc(F)ccc32)c1 the results were HCMV antiviral -8.6 and Sm TGR block -7.1%.
For N#C/C(=C(/O)C(Cl)(Cl)Cl)c1nc2ccccc2[nH]1 the results were SARS PLP yeast -2.3%, HCMV antiviral 27.8, Pf growth 96h 35.0%, Sm TGR block 3.98µM*, Pf growth 48h 12.9% and HCV inh 13.1%.
For Cc1ccc(C)c(-n2c(N)c(C(N)=O)sc2=S)c1 the results were SARS PLP yeast -9.9%, HCMV antiviral 55.2, Pf growth 96h 15.7%, Sm TGR block -0.5%, Pf growth 48h 0.0% and HCV inh inconclusive.
`CCOc1ccc(Nc2ncnc3c2nc2n3CCCCC2)cc1` gave HCMV antiviral -33.4 and Sm TGR block 1.9%.
`COC(=O)[C@@]1(Cc2ccc(OC)cc2)[C@H]2c3cc(C(=O)N(C)C)n(CCSCCO)c3C[C@H]2CN1C(=O)c1ccccc1` gave SARS PLP yeast -12.8%, Pf growth 96h 5.22µM*, Sm TGR block -31.2%, Pf growth 48h 2.33µM* and HCV inh 10.0%.
`Cc1cc(N)n2ncc(-c3cccc(Br)c3)c2n1` gave SARS PLP yeast -10.1%, HCMV antiviral 24.7, Pf growth 96h 104.5%, Sm TGR block 3.2%, Pf growth 48h 142.9% and HCV inh inconclusive.
O=c1cc(-c2ccccc2)cc(-c2ccccc2)n1CCCO was read as SARS PLP yeast -1.7%, HCMV antiviral -22.0, Pf growth 96h inconclusive, Sm TGR block -16.8%, Pf growth 48h 9.28µM* and HCV inh inconclusive.
For CCc1ccc(NC(=O)C2CCCN(S(=O)(=O)c3cccc4cccnc34)C2)cc1 (stereo not drawn) the results were HCMV antiviral -11.1 and Sm TGR block -11.2%.
`COCCn1c(SCC(=O)Nc2ccccc2OC)nc2c(oc3ccccc32)c1=O` gave SARS PLP yeast -0.1%, HCMV antiviral -62.5*, Pf growth 96h -1.6%, Sm TGR block 5.3%, Pf growth 48h inconclusive and HCV inh inconclusive.
For CNC(=O)C[C@@H]1C(=O)N(c2ccc(Br)cc2)CC1(C)C the results were HCMV antiviral 17.1.
For Cc1ccc(C2=CC(c3ccc(N(C)C)cc3)n3nnnc3N2)cc1 (stereo not drawn) the results were SARS PLP yeast -15.3%, HCMV antiviral -76.1*, Pf growth 96h -2.9%, Sm TGR block inconclusive and HCV inh inconclusive.
Screening CCC1CCCCN1Cc1c(O)ccc2c(=O)c(-c3ccccc3OC)coc12 (stereo not drawn) returned HCMV antiviral -0.3 and HCV inh -3.2%.
`O=C(NCCCCc1ccccc1)C1CC(c2ccc(C(F)(F)F)cc2)=NO1` (stereo not drawn) gave SARS PLP yeast 4.3%, HCMV antiviral -1.8, Pf growth 96h 82.3%, Sm TGR block 10.7%, Pf growth 48h 47.6% and HCV inh 11.6%.
Screening OC(c1ccccc1)(c1ccccc1)C1CCN(CCCOc2cccc(C(F)(F)F)c2)CC1 returned HCMV antiviral -66.2*.
Screening NC(=S)Cc1nc(-c2ccc(Cl)cc2)cs1 returned SARS PLP yeast -3.4%, HCMV antiviral inconclusive, Pf growth 96h inconclusive, Sm TGR block 0.0%, Pf growth 48h 30.1% and HCV inh 11.2µM*.
Screening Cc1ccc(NC(=O)C2CCCN(C3=NS(=O)(=O)c4ccccc43)C2)c(O)c1 (stereo not drawn) returned SARS PLP yeast 1.2%, HCMV antiviral 1.0, Pf growth 96h 14.7µM*, Sm TGR block -14.0%, Pf growth 48h 11.7µM* and HCV inh 24.3%.
CCOc1ccc(-c2cc(C(=O)NCC3CCCO3)c3ccccc3n2)cc1 (stereo not drawn) was read as SARS PLP yeast -13.0%, HCMV antiviral 32.9, Pf growth 96h 36.0%, Sm TGR block -11.7%, Pf growth 48h 30.6% and HCV inh -22.7%.
C=CCn1c(Cc2c(C)[nH]c3ccccc23)nnc1SCC(=O)NCc1ccc(F)cc1 was read as SARS PLP yeast 4.1%, HCMV antiviral 7.3, Pf growth 96h 0.262µM*, Sm TGR block 31.6µM*, Pf growth 48h 8.28µM* and HCV inh 0.0%.
For CCCCc1c(-c2ccccc2OC)ncn1Cc1ccc(Cl)cc1 the results were HCMV antiviral -29.6.
Screening CCN(CC(=O)NCc1ccc(Cl)cc1)C(=O)/C=C/c1ccco1 returned SARS PLP yeast -2.3%, HCMV antiviral 90.2, Pf growth 96h 0.0%, Sm TGR block 25.1µM*, Pf growth 48h 4.0% and HCV inh 10.1%.
For Cc1cc(-c2csc(NC(=O)c3cccc(S(=O)(=O)N(C)C)c3)n2)c(C)n1-c1ccccc1 the results were SARS PLP yeast 0.6%, HCMV antiviral -0.1, Pf growth 96h 11.7µM*, Sm TGR block -17.0%, Pf growth 48h 8.28µM* and HCV inh inconclusive.
COCCNC(=O)C1CCCN(C(=O)COc2ccc(C(C)(C)C)cc2)CC1 (stereo not drawn) was read as HCMV antiviral 15.1.
Screening CC(C)OC(=O)c1cc2c(ccn2-c2ccc(F)cc2)n1CC(=O)N1CCN(C(=O)c2ccco2)CC1 returned SARS PLP yeast -1.6%, HCMV antiviral 0.0, Pf growth 96h inconclusive, Sm TGR block -4.8%, Pf growth 48h 1.65µM* and HCV inh inconclusive.
COc1ccc(CCNC(=O)C2CCCN(Cc3nc(-c4ccccc4C)oc3C)C2)cc1OC (stereo not drawn) was read as SARS PLP yeast 1.7%, HCMV antiviral -21.3, Pf growth 96h -9.7%, Sm TGR block -22.8%, Pf growth 48h inconclusive and HCV inh inconclusive.
COc1cc(S(=O)(=O)NCc2ccccn2)ccc1Cl was read as SARS PLP yeast -7.1%, HCMV antiviral -3.0, Pf growth 96h 16.5%, Sm TGR block 65.3%, Pf growth 48h 27.3% and HCV inh 4.2%.
Screening Cc1ccc(Cl)cc1N1CCN(CCNC(=O)Nc2ccc(Cl)cc2)CC1 returned HCMV antiviral -90.2* and Sm TGR block -0.7%.
`Oc1ccc(Nc2nccc3[nH]c(-c4cccc(F)c4)cc23)cc1` gave HCMV antiviral -9.2.
